The whole screen tested about 5,500 compounds, of which about 2,000 (36%) were called active. Not shown: some 18% with an inconclusive outcome. The list shows a part of the results. Unmarked numbers belong to inactive results. Rule as the data show it: active = normalized growth mostly below about 0.91 (no sharp cut-off); inconclusive = no clear call, values can overlap the other calls; inactive = mostly above about 0.92.
Experiment: chemical genetic growth profiling, strain panel (AID 1159580);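 also: tested at 20 µM; growth read once vehicle control cultures reached saturation at 30 °C; 1 = growth at the plate median or of vehicle wells; lower values mean less growth of the strain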
Conditions: growth OD

Compound: C#CCCCCCCCCCCCC(O)CC(O)COC(C)=O (stereo unspecified)
- normalized growth (S. cerevisiae deletion strains, locus YKL009W, strain mrt4, hits give low values): 0.8 (active)
- normalized growth (S. cerevisiae deletion strains, locus YKL068W, hits give low values): 0.985
- normalized growth (S. cerevisiae deletion strains, locus YKL085W, strain MDH1 (second series), hits give low values): 0.964
- normalized growth (S. cerevisiae deletion strains, locus YKL085W, strain MDH1, hits give low values): 0.964
- normalized growth (S. cerevisiae deletion strains, locus YKL160W, strain elf1, hits give low values): 0.864 (active)
- normalized growth (S. cerevisiae deletion strains, locus YKL190W, strain CNB1, hits give low values): 0.986
- normalized growth (S. cerevisiae deletion strains, locus YKR001C, strain vps1, hits give low values): 0.871 (active)
- normalized growth (S. cerevisiae deletion strains, locus YKR026C, strain gcn3, hits give low values): 0.843 (active)
- normalized growth (S. cerevisiae deletion strains, locus YKR091W, strain srl3, hits give low values): 0.996
- normalized growth (S. cerevisiae deletion strains, locus YLL001W, strain dnm1, hits give low values): 0.913
- normalized growth (S. cerevisiae deletion strains, locus YLL026W, hits give low values): 0.344 (active)
- normalized growth (S. cerevisiae deletion strains, locus YLL041C, strain sdh2, hits give low values): 0.542 (active)
- normalized growth (S. cerevisiae deletion strains, locus YLR027C, strain aat2, hits give low values): 0.478 (active)
- normalized growth (S. cerevisiae deletion strains, locus YLR039C, strain RIC1, hits give low values): 0.976
- normalized growth (S. cerevisiae deletion strains, locus YLR058C, strain SHM2, hits give low values): 0.965
- normalized growth (S. cerevisiae deletion strains, locus YLR102C, strain apc9, hits give low values): 0.968
- normalized growth (S. cerevisiae deletion strains, locus YLR113W, strain HOG1, hits give low values): 0.94
- normalized growth (S. cerevisiae deletion strains, locus YLR221C, strain rsa3, hits give low values): 0.305 (active)
- normalized growth (S. cerevisiae deletion strains, locus YLR258W, strain gsy2, hits give low values): 0.493 (active)
- normalized growth (S. cerevisiae deletion strains, locus YLR262C, strain YPT6 (second series), hits give low values): 0.726 (active)
- normalized growth (S. cerevisiae deletion strains, locus YLR262C, strain YPT6, hits give low values): 0.962
- normalized growth (S. cerevisiae deletion strains, locus YLR268W, strain sec22, hits give low values): 0.927
- normalized growth (S. cerevisiae deletion strains, locus YLR320W, strain mms22, hits give low values): 0.647 (active)
- normalized growth (S. cerevisiae deletion strains, locus YLR330W, strain CHS5, hits give low values): 0.981
- normalized growth (S. cerevisiae deletion strains, locus YLR342W, strain FKS1 (second series), hits give low values): 0.856
- normalized growth (S. cerevisiae deletion strains, locus YLR342W, strain FKS1, hits give low values): 0.647 (active)
- normalized growth (S. cerevisiae deletion strains, locus YLR357W, strain rsc2, hits give low values): 0.958
- normalized growth (S. cerevisiae deletion strains, locus YLR370C, strain arc18, hits give low values): 0.994
- normalized growth (S. cerevisiae deletion strains, locus YLR371W, strain rom2, hits give low values): 0.958
- normalized growth (S. cerevisiae deletion strains, locus YLR384C, strain iki3, hits give low values): 0.967
- normalized growth (S. cerevisiae deletion strains, locus YLR418C, strain cdc73, hits give low values): 0.861
- normalized growth (S. cerevisiae deletion strains, locus YML016C, strain PPZ1, hits give low values): 0.978
- normalized growth (S. cerevisiae deletion strains, locus YML032C, strain rad52, hits give low values): 0.868 (active)
- normalized growth (S. cerevisiae deletion strains, locus YML120C, strain ndi1, hits give low values): 0.171 (active)
- normalized growth (S. cerevisiae deletion strains, locus YML124C, strain tub3, hits give low values): 0.972
- normalized growth (S. cerevisiae deletion strains, locus YMR058W, strain fet3, hits give low values): 0.749 (active)
- normalized growth (S. cerevisiae deletion strains, locus YMR078C, strain ctf18, hits give low values): 0.954
- normalized growth (S. cerevisiae deletion strains, locus YMR125W, strain sto1, hits give low values): 0.908
- normalized growth (S. cerevisiae deletion strains, locus YMR129W, hits give low values): 0.316 (active)
- normalized growth (S. cerevisiae deletion strains, locus YMR205C, strain PFK2, hits give low values): 0.507 (active)
- normalized growth (S. cerevisiae deletion strains, locus YMR223W, strain ubp8, hits give low values): 0.889 (active)
- normalized growth (S. cerevisiae deletion strains, locus YMR231W, strain pep5, hits give low values): 1.01
- normalized growth (S. cerevisiae deletion strains, locus YMR263W, strain SAP30, hits give low values): 0.966
- normalized growth (S. cerevisiae deletion strains, locus YMR307W, strain GAS1, hits give low values): 0.885
- normalized growth (S. cerevisiae deletion strains, locus YNL067W, strain RPL9B, hits give low values): 0.928
- normalized growth (S. cerevisiae deletion strains, locus YNL071W, strain lat1, hits give low values): 0.208 (active)
- normalized growth (S. cerevisiae deletion strains, locus YNL128W, strain TEP1, hits give low values): 0.961
- normalized growth (S. cerevisiae deletion strains, locus YNL153C, strain GIM3, hits give low values): 0.994
- normalized growth (S. cerevisiae deletion strains, locus YNL183C, strain NPR1, hits give low values): 0.954
- normalized growth (S. cerevisiae deletion strains, locus YNL209W, strain ssb2, hits give low values): 0.886 (active)
- normalized growth (S. cerevisiae deletion strains, locus YNL233W, strain BNI4, hits give low values): 0.906
- normalized growth (S. cerevisiae deletion strains, locus YNL248C, strain rpa49, hits give low values): 0.84 (active)
- normalized growth (S. cerevisiae deletion strains, locus YNL250W, strain rad50, hits give low values): 0.946
- normalized growth (S. cerevisiae deletion strains, locus YNL271C, strain bni1, hits give low values): 0.942
- normalized growth (S. cerevisiae deletion strains, locus YNL298W, strain CLA4, hits give low values): 0.786 (active)
- normalized growth (S. cerevisiae deletion strains, locus YNL307C, strain MCK1, hits give low values): 0.744 (active)
- normalized growth (S. cerevisiae deletion strains, locus YNL322C, strain KRE1 (second series), hits give low values): 0.633 (active)
- normalized growth (S. cerevisiae deletion strains, locus YNL322C, strain KRE1, hits give low values): 0.98
- normalized growth (S. cerevisiae deletion strains, locus YNR049C, strain mso1, hits give low values): 1.01
- normalized growth (S. cerevisiae deletion strains, locus YNR052C, strain pop2, hits give low values): 0.896 (active)
- normalized growth (S. cerevisiae deletion strains, locus YOL006C, strain TOP1, hits give low values): 0.85
- normalized growth (S. cerevisiae deletion strains, locus YOL012C, strain htz1): 1.07
- normalized growth (S. cerevisiae deletion strains, locus YOL147C, strain pex11, hits give low values): 0.953
- normalized growth (S. cerevisiae deletion strains, locus YOR001W, strain rrp6, hits give low values): 0.397 (active)
- normalized growth (S. cerevisiae deletion strains, locus YOR061W, strain CKA2, hits give low values): 0.893
- normalized growth (S. cerevisiae deletion strains, locus YOR069W, strain VPS5, hits give low values): 0.992
- normalized growth (S. cerevisiae deletion strains, locus YOR070C, strain gyp1, hits give low values): 0.878 (active)
- normalized growth (S. cerevisiae deletion strains, locus YOR080W, strain dia2, hits give low values): 0.952
- normalized growth (S. cerevisiae deletion strains, locus YOR083W, strain WHI5, hits give low values): 0.866 (active)
- normalized growth (S. cerevisiae deletion strains, locus YOR106W, strain vam3, hits give low values): 0.442 (active)
- normalized growth (S. cerevisiae deletion strains, locus YOR136W, strain idh2, hits give low values): 0.934
- normalized growth (S. cerevisiae deletion strains, locus YOR144C, strain elg1, hits give low values): 0.973
- normalized growth (S. cerevisiae deletion strains, locus YOR184W, strain ser1, hits give low values): 0.774 (active)
- normalized growth (S. cerevisiae deletion strains, locus YOR231W, strain MKK1, hits give low values): 1.01
- normalized growth (S. cerevisiae deletion strains, locus YOR265W, strain rbl2, hits give low values): 0.926 (active)
- normalized growth (S. cerevisiae deletion strains, locus YOR270C, strain vph1, hits give low values): 0.506 (active)
- normalized growth (S. cerevisiae deletion strains, locus YOR290C, strain snf2, hits give low values): 0.899
- normalized growth (S. cerevisiae deletion strains, locus YOR316C, strain cot1, hits give low values): 0.969
- normalized growth (S. cerevisiae deletion strains, locus YPL051W, strain arl3, hits give low values): 0.831 (active)
- normalized growth (S. cerevisiae deletion strains, locus YPL055C, strain LGE1, hits give low values): 0.904
- normalized growth (S. cerevisiae deletion strains, locus YPL078C, strain atp4, hits give low values): 0.829 (active)
- normalized growth (S. cerevisiae deletion strains, locus YPL106C, strain sse1, hits give low values): 0.58 (active)
- normalized growth (S. cerevisiae deletion strains, locus YPL240C, strain hsp82, hits give low values): 0.342 (active)
- normalized growth (S. cerevisiae deletion strains, locus YPL241C, strain CIN2, hits give low values): 0.983
- normalized growth (S. cerevisiae deletion strains, locus YPL256C, strain CLN2, hits give low values): 0.981
- normalized growth (S. cerevisiae deletion strains, locus YPR119W, strain clb2, hits give low values): 0.97
- normalized growth (S. cerevisiae deletion strains, locus YPR141C, strain kar3, hits give low values): 0.979
- normalized growth (S. cerevisiae deletion strains, locus YPR163C, strain tif3, hits give low values): 0.961
- normalized growth (S. cerevisiae deletion strains, locus YPR167C, strain met16, hits give low values): 0.969
- normalized growth (S. cerevisiae deletion strains, strain wtn01, hits give low values): 0.928
- normalized growth (S. cerevisiae strains, strain wild type, hits give low values): 0.97
